This note sets out measurements from paper PMC9574860, “Chemical Toolkit for PARK7: Potent, Selective, and High-Throughput” (Journal of Medicinal Chemistry, 2022).

Molecules are shown by their SMILES. In all, about 7,900 compounds went through this assay and about 400 (5.1%) showed an effect of 50% or more. The sample holds strong results, similar compounds and a random draw of the others, so the mix is not that of the screen.

Sequence of Parkinson's disease protein 7 (PARK7/DJ1) (Q99497 whole entry, looked up, the tested form may be a part): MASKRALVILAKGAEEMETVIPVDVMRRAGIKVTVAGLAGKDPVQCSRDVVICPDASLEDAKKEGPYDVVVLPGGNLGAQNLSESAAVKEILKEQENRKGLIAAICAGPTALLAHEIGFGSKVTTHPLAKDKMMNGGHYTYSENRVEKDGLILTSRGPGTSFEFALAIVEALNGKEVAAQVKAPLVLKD

This assay has as its target Parkinson's disease protein 7 (PARK7/DJ1) (human, UniProt Q99497). The experiment in a line: primary screen, percent inhibition; read as competition with a fluorescent probe by fluorescence polarization; higher = more effect of the substance. The note with it: 100 µM. The method in brief:
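Covalent fragments at 100 μM final were incubated 2 h with 0.2 μM PARK7, then 20 nM probe JYQ-107 added for a further 2 h. Fluorescence polarization read at 480/520 nm; relative FP loss versus reference controls gave remaining enzyme activity.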
In the case of `C=CC(=O)NC(NC(=O)C=C)c1ccccc1`, the Inhibition % came out at 11.8%.

Regarding `CC(c1ccccc1)N(C)C(=O)CCl` (centres unmarked), the Inhibition % was determined as 98.5%.

Consider `CSc1cc(C(=O)CCl)ccc1NC(C)=O`, for which the Inhibition % came out at 5.59%.

In the case of `CCCOc1cc(C)c(C)cc1S(=O)(=O)n1ccnc1C`, the Inhibition % is 8.09%.

For `N#Cc1nncn1CC(=O)Nc1ccc(C(F)(F)F)cc1`, the Inhibition % is given as 26.2%.

Turning to `CC(c1nc2ccccc2s1)N(C)C(=O)CCl` (centres unmarked), the Inhibition % came out at 97.3%.

Take `CCC(CSC)Nc1ccc(C#N)nc1` (centres unmarked): the Inhibition % was found to be 11.4%.

With `O=C(CCl)NC1CCOCC1`, the Inhibition % was 10.5%.

Consider `COc1ccc(CS(=O)(=O)F)cc1`, for which the Inhibition % came to 88.4%.

Take `C=CC(=O)NCc1cccnc1N1CCOCC1`: the Inhibition % is reported as 4.99%.

As to `CC(=O)Nc1ccc(NC(=O)CCl)cc1`, the Inhibition % was 4.19%.

`C=CC(=O)Nc1cccc(C(=O)O)c1`: the Inhibition % was found to be 4.88%.

Turning to `COc1cc(S(=O)(=O)F)ccc1O`, the Inhibition % is 17.3%.

With `O=C(O)c1csc(NS(=O)(=O)C=Cc2ccccc2)c1`, the Inhibition % amounted to 62.5%.

Take `COc1ccc(S(=O)(=O)n2ccc(C)n2)cc1`: the Inhibition % was determined as 7.42%.

On to `C=CC(=O)NC1CCOC2(CCSC2)C1` (centres unmarked), for which the Inhibition % was 6.26%.

As to `CC(C)(C)C(=O)NNS(=O)(=O)c1ccc(S(=O)(=O)F)cc1`, the Inhibition % worked out at 6.55%.

Turning to `N#Cc1ncccc1O`, the Inhibition % is recorded as 23.2%.

On to `CCN(c1ccc(C(=O)CCl)cc1)S(C)(=O)=O`, for which the Inhibition % is 95.1%.

With `N#Cc1ccc(N2CC(O)CC2c2cccc(F)c2)cn1` (centres unmarked), the Inhibition % amounted to 3.63%.

Regarding `O=S(=O)(F)c1ccc2ccccc2n1`, the Inhibition % is 69.3%.

Take `CS(=O)(=O)c1ccc(NC(=O)CCl)cc1`: the Inhibition % worked out at 51.8%.

Regarding `N#Cc1ncn(Cc2ccc(F)cc2Cl)n1`, the Inhibition % is recorded as 0.898%.

For `Cc1cc(NS(=O)(=O)C=Cc2ccccc2)ccn1`, the Inhibition % is on record as 29.4%.

For `Cc1nc(SC2CC(C)OC2=O)nc(C)c1C` (centres unmarked), the Inhibition % is on record as 3.23%.

As to `CC1(C)OB(c2cccc(N)c2)OC1(C)C`, the Inhibition % stood at 12.8%.

In the case of `C=CC(=O)N1CCC[C@@H]2O[C@H](c3ccccc3)C[C@@H]21` (racemic), the Inhibition % came to 5.3%.

As for `O=S(=O)(F)c1ccc(Cl)cc1`, the Inhibition % is recorded as 27%.

In the case of `C=CC(=O)Nc1ccc2c(c1)CCC2`, the Inhibition % is reported as 7.23%.

As to `CC(C)N1CCC(NC(=O)CCl)CC1.Cl`, the Inhibition % amounted to 2.57%.

`COC(=O)c1ccc(Oc2ccc(C#N)nc2)cc1`: the Inhibition % is listed as 6.29%.

On to `N#CSc1c(Cl)nc2sccn12`, for which the Inhibition % was 13.7%.

In the case of `Cl.N[C@@H]1CC[C@H](CS(=O)(=O)F)C1` (racemic), the Inhibition % amounted to 22.9%.

In the case of `CC(C)N(C)S(=O)(=O)c1ccc(NC(=O)CCl)cc1`, the Inhibition % was 83.8%.

As to `C=CC(=O)NC(c1ccco1)C(C)(C)C` (centres unmarked), the Inhibition % is reported as 7.05%.

Take `O=C(CCl)N1c2ccccc2Sc2ccc(Cl)cc21`: the Inhibition % was 6.3%.

`ClCC1COCCO1` (centres unmarked): the Inhibition % is -2.68%.

Take `O=C(CCl)Nc1ccc(OC(F)F)c(Cl)c1`: the Inhibition % is on record as 45.8%.

Regarding `Cc1cc(C(=O)CCl)c(C)n1-c1ccc2c(c1)OCCO2`, the Inhibition % was 63.9%.

`CSc1ccccc1NC(=O)CN(C)C(=O)CCl`: the Inhibition % came to 34.6%.

As for `O=C(CS)Nc1ccc(F)cc1`, the Inhibition % was determined as 5.25%.
